Source: PubChem BioAssay
aSyn UTR inh: MLPCN primary screen, SNCA 5' untranslated region; alpha-synuclein 5'UTR reporter, inhibitor activity; inhibition, % (tested at 7.5 µM); actives 0.82% (n = 300,000); in the data active = inhibition above about 60%;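 note: H4 neuroglioblastoma cells stably carrying SNCA 5'UTR luciferase fusion; 0% = DMSO wells and 100% = positive control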
Jurkat NFkB inh: inhibitors of induced NF-kB luciferase reporter, primary screen, TCR NF-kB activation inhibitor project, cell-based, luminescence, uHTS | Jurkat, PMA/ionomycin-induced NF-kB luciferase reporter | inhibition, % at 4 µM | actives 0.53% (n = 330,000) | AID 435003, 2010; in the data active = inhibition above about 50%
Gli-Sufu block: Gli-Sufu pathway antagonists, primary screen, luciferase luminescence, Sufu-KO-LIGHT cells, uHTS; Sufu-KO-LIGHT fibroblasts, Gli luciferase reporter luminescence; inhibition, % at 5 µM; actives 0.74% (n = 340,000);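 active = inhibition above about 55%, limit read from the data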;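 note: 0% = DMSO-treated cells and 100% = wells with medium but no cells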
CSC inhib: cancer stem cell viability inhibitors, primary screen, luminescence; actives 1.1% (n = 300,000); inhibition, % at 7.5 µM; AID 2717, 2010; cancer stem cell-like cells viability; in the data active = inhibition above about 75%; tested in HMLE shEcad cells
697 NFkB inh: inhibitors of PMA/ionomycin-induced NF-kB reporter, 697 cells, primary screen, B-cell NF-kB inhibitor project, cell-based, luminescence, uHTS. 697 B-cell NF-kB luciferase reporter, 16 h. AID 435022, 2010. inhibition, % at 4 µM. actives 0.33% (n = 330,000); in the data active = inhibition above about 35%
Mdm2-MdmX inh: inhibitors of human Mdm2-MdmX association, primary screen, cell-based, luminescence, split luciferase, SaOS-2, uHTS; AID 485346, 2010; inhibition, % at 8 µM; SaOS-2 split-luciferase Mdm2/MdmX complementation; actives 3% (n = 330,000);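 active = inhibition of at least 50% at 8 µM in the primary screen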
Target sequence (O15151 whole entry, looked up): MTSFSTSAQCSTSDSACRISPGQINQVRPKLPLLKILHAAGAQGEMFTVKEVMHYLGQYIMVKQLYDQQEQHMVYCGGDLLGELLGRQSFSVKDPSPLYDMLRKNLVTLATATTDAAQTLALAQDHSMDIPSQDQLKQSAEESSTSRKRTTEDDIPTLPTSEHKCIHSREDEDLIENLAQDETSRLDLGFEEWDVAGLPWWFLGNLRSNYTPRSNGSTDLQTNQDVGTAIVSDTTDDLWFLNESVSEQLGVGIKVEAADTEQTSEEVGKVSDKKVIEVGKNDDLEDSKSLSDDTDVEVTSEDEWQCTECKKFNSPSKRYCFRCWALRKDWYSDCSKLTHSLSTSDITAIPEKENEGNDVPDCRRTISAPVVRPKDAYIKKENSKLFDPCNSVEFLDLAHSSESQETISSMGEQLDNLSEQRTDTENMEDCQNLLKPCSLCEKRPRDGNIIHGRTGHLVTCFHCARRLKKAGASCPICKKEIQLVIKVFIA
Target sequence (Q00987 whole entry, looked up): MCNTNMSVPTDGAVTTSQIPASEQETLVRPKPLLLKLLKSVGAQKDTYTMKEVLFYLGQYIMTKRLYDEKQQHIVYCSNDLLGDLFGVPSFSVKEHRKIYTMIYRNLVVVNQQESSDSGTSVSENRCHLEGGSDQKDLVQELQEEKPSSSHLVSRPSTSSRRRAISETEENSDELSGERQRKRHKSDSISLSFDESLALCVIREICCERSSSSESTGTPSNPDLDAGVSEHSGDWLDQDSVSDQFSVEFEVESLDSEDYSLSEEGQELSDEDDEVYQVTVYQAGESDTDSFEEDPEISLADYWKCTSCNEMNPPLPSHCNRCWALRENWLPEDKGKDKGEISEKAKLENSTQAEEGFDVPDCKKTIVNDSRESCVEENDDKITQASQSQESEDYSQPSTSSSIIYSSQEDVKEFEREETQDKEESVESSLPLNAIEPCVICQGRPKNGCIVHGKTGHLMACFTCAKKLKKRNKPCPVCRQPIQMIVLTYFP
Mdm2 MdmX conf: Mdm2-MdmX complex disruptors, retested hits, confirmation, luminescence, single concentration; inhibition, % at 8 µM; AID 489028, 2010; shares compounds with Mdm2-MdmX inh; actives 55% (n = 10,000); Mdm2-MdmX binding, luminescent assay; in the data active = inhibition above about 40%
FLuc counter: full-length luciferase signal inhibition, confirmation, counter-screen for Mdm2/MdmX interaction inhibitor project, cell-based, single concentration, SaOS-2. inhibition, % at 8 µM. actives 77% (n = 6,200). SaOS-2 full-length luciferase counterscreen, luminescence. AID 504607, 2011. shares compounds with Mdm2-MdmX inh;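 active = mean inhibition at 8 µM reaching about 37%, which flags the compound as non-specific, limit read from the data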;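 note: p53-null SaOS-2 cells with luciferase driven by a doxycycline-inducible promoter; compound on cells about two nights before reading with doxycycline added after day one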
* hit, by the source's call; · = no result shown; + = active, no number. In the library only some 4.5% were active in any assay of this set; here they are far more common.

SMILES	aSyn UTR inh	Jurkat NFkB inh	Gli-Sufu block	CSC inhib	697 NFkB inh	Mdm2-MdmX inh	Mdm2 MdmX conf	FLuc counter
CCN([C@H](CO)CC(C)C)S(=O)(=O)c1ccccc1	·	·	-4.1	·	7.0	15.1	·	·
Cc1ccc(N(Cc2ccco2)C(=O)c2ccc(N3CCCCC3)c([N+](=O)[O-])c2)cc1	8.7	-33.0	17.9	64.4	-34.7	53.9*	29.4	·
O=C(Cc1ccc(F)cc1)NC1CCS(=O)(=O)C1 (stereo not drawn)	13.1	9.4	7.7	-0.3	-2.4	21.3	·	·
COc1ccc(C(=O)CC(Nc2ccc([N+](=O)[O-])cc2)c2ccc(Cl)cc2)cc1 (stereo not drawn)	-7.9	0.8	-0.9	39.7	8.5	52.8*	15.2	·
CCCNC(=O)c1c(O)c2cccc3c2n(c1=O)CCC3	-5.6	·	1.8	6.4	·	·	·	·
COC(=O)c1ccc(-n2c(C)cc(C(=O)CSc3ccc(NC(C)=O)cc3)c2C)cc1	2.2	9.9	-8.5	-6.9	2.2	17.5	·	·
NC(=O)Cn1c(=O)n(CCc2ccccc2)c(=O)c2c3c(sc21)CCCC3	6.8	-3.1	7.5	-13.7	7.7	58.3*	1.4	·
CC(=O)Oc1ccccc1N(C(C)=O)S(=O)(=O)c1cccc([N+](=O)[O-])c1	-4.8	7.8	0.4	-4.7	9.5	19.1	·	·
CCn1c(=S)sc2c(=O)n(-c3ccccc3)c(SC)nc21	8.7	7.7	7.6	-1.8	24.7	21.2	·	·
CN1CCN(CCCNC(=O)c2cc3c(=O)n(C)c4ccccc4c3s2)CC1	-73.8	-24.0	27.2	6.3	14.6	54.2*	32.0	·
CC/C(=N\NS(C)(=O)=O)c1ccccc1	20.7	-1.8	11.5	9.6	-10.7	-20.7	·	·
O=C(CN1c2ccccc2Sc2ccccc21)N/N=C/c1ccc(Cl)cc1	21.7	3.9	-4.0	61.7	12.3	70.5*	1.1	·
COc1cc(CNCCc2ccc(S(N)(=O)=O)cc2)ccc1OCc1ccc(Cl)cc1	-64.2	17.3	2.8	29.1	-34.6	53.5*	40.1*	68.6*
CCCCC(=O)NC(c1ccccc1)c1ccc2cccnc2c1O (stereo not drawn)	67.9*	41.7	-26.5	109.8*	-9.5	72.0*	87.7*	49.8*
Cc1nc2c3ccccc3n(Cc3ccccc3F)c2s1	24.4	9.9	3.0	27.9	-11.9	4.4	·	·
C=CCc1ccccc1OCC(O)CNC(=O)c1ccccc1C(=O)O (stereo not drawn)	-11.4	5.4	-5.0	-4.1	10.6	18.7	·	·
Cc1ccc(/C=C/C(=O)c2ccccc(=O)c2O)c(C)c1	-6.6	0.8	-1.8	2.5	-28.8	67.3*	60.9*	19.1
Cc1ccc(S(=O)(=O)N(C)C)cc1NC(=O)C(C)OC(=O)c1cc[n+]([O-])cc1 (stereo not drawn)	·	3.4	-16.2	2.4	19.4	-20.6	·	·
Cc1ccc(Sc2c(CO)c(-c3ccccc3)nn2C)cc1	-86.4	39.0	40.5	-4.4	-52.4	50.8*	47.0*	91.8*
Cc1ccc(/C(N)=N/OC(=O)N2CCOCC2)cc1	-61.8	-1.4	-11.6	·	-21.4	94.8*	50.6*	125.6*
N#C/C(=C/c1cn(CC(=O)O)c2ccccc12)C(=O)Nc1ccccc1	10.5	-26.0	-4.7	1.8	-19.3	51.3*	-16.3	·
COCc1cc(C)nc(OCC(=O)N/N=C/c2ccc(C)o2)c1C#N	-22.0	3.9	3.4	-14.2	1.9	16.2	·	·
COc1ccccc1-c1cc(C(F)(F)F)nc(S(=O)(=O)CCCC(=O)N2CCOCC2)n1	-44.3	28.0	-3.6	82.2*	-244.3	96.8*	97.7*	1.4
COc1ccccc1CNCCS(=O)(=O)NN1CCOCC1	·	·	-3.3	·	4.7	17.3	·	·
Cc1cc(C)c(NC(=O)COC(=O)c2ccncc2)c(C)c1	·	14.4	-3.8	4.4	7.7	8.7	·	·
SMILES	aSyn UTR inh	Jurkat NFkB inh	Gli-Sufu block	CSC inhib	697 NFkB inh	Mdm2-MdmX inh	Mdm2 MdmX conf	FLuc counter
Cc1cccn2c(=O)c3cc(C(=O)NCCN4CCOCC4)c(=N)n(Cc4ccc(F)cc4)c3nc12	57.9	25.4	44.2	-11.6	22.0	81.1*	77.8*	34.8
CCOc1ccccc1-n1c(SCC(=O)Nc2ccc(CC)cc2)nc2n[nH]c(C)c2c1=N	83.6*	-0.7	4.1	0.3	1.3	93.0*	10.8	·
CC1CCCN(S(=O)(=O)c2ccc(NC(=O)CNC3CCCC3)cc2)C1 (stereo not drawn)	0.9	-8.3	12.1	40.1	-17.2	23.0	·	·
Clc1ccc(CNc2ccc3nnc(-c4ccccc4)n3n2)cc1	6.2	6.2	-8.9	-0.5	-3.7	54.6*	21.7	·
C=CCOC(=O)C1=C(C)NC(SCC(=O)Nc2ccc(C)c(Cl)c2)=C(C#N)C1c1ccco1 (stereo not drawn)	2.8	-0.2	7.9	-2.5	-6.2	63.0*	50.6*	46.4*
OC(CNCC1CCCO1)Cn1c2ccc(Cl)cc2c2cc(Cl)ccc21 (stereo not drawn)	4.1	9.6	-0.5	110.9*	15.5	96.3*	43.7*	20.4
N=c1c2c(ncn1CCCO)Oc1ccc3ccccc3c1C2c1ccccc1 (stereo not drawn)	-13.6	-5.7	8.2	14.6	10.0	57.9*	31.3	·
CCOc1ccc(CCNC(=O)CN(C)S(=O)(=O)c2cccs2)cc1OCC	0.8	8.0	12.7	-10.2	-3.3	-7.6	·	·
Cc1ccc(-n2cc(CNCCCn3ccnc3C)c(-c3ccc(F)cc3)n2)cc1	-17.4	4.1	10.9	-0.6	1.3	73.0*	29.6	·
COCCCNC(=O)c1ccc(Cn2c(=O)c3ccccc3n(Cc3ccc(C)cc3)c2=O)cc1	27.7	-8.8	-3.6	-0.7	3.6	55.6*	23.5	·
CC(CCc1ccccc1)NC(=O)COC(=O)c1ccc(S(C)(=O)=O)c([N+](=O)[O-])c1 (stereo not drawn)	15.9	-2.3	1.1	23.4	28.0	81.3*	82.9*	55.0*
Cc1ccc(C(=O)NCCCc2ccccc2)s1	-136.8	-35.8	-81.3	-1.6	-46.1	-102.2	·	·
Cc1oc(-c2ccccc2Cl)nc1CN1CCCC1c1ccc(F)cc1 (stereo not drawn)	-17.4	6.0	-19.3	3.6	16.2	8.2	·	·
CSc1nnc(C)c(=O)n1COC(=O)/C=C/c1ccc2c(c1)OCO2	-7.5	-9.9	0.3	-10.6	-4.5	-22.1	·	·
COc1ccc(/C=N/n2c(=O)[nH]c3c([nH]c4ccc(Cl)cc43)c2=O)cc1CN1CCCCC1	19.0	9.0	-7.2	-8.8	-1.5	-5.6	·	·
Cc1ccc2cc(CN(CCCN(C)C)C(=S)NCc3ccccc3)c(=O)[nH]c2c1C	14.0	-12.9	7.8	-2.1	6.3	55.4*	31.1	·
CCN(CC)S(=O)(=O)c1ccc(-c2nnc(SCC(=O)N3CCOCC3)o2)cc1	19.5	-14.8	2.9	-13.8	-65.4	-15.5	·	·
